ERK EGF block: EGF-driven ERK pathway inhibition | actives 0.41% (n = 130,000) | Potency, µM (top dose mostly 11.5 µM), usual class: inhibitors | HEK293-V1b, EGF-stimulated phospho-ERK AlphaScreen | AID 1454; active means well fitted inhibition curve with a large enough effect; further: nearly all actives have a fitted effect of over 55% in size
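Compounds are titrated over HEK293-V1b cells kept overnight in 1% FBS. After 30 min at 37C, EGF (25 nM final) triggers ERK phosphorylation for 5 min, measured by AlphaScreen in lysates.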
Numbers stand for hits; ! = not active in a repeat. This is one part of a sample in which hits are shown more often than they occur.

What do the screens show for `CCC(=O)NC(=S)Nc1ccccc1C(=O)NC1CCCCC1`?
ERK EGF block: inactive

What do the screens show for `Cc1[nH]c2ccccc2c1/C=N/Nc1ccccc1[N+](=O)[O-]`?
ERK EGF block: 25µM

How did Cn1cnnc1Sc1ccc(C(F)(F)F)cc1[N+](=O)[O-] do in these assays?
ERK EGF block: inactive

Results for N#C/C(=C\c1ccc(C(=O)O)cc1)c1nc2sc3c(c2c(=O)[nH]1)CCCC3 ?
ERK EGF block: inactive

How did O=C(/C=C/c1ccccc1)NC(=S)Nc1ccc(CN2CCOCC2)cc1 do in these assays?
ERK EGF block: inactive

What do the screens show for `COc1ccc2[nH]c(=O)c(CNc3ccc(C)cc3C)cc2c1`?
ERK EGF block: inactive

How did CC(=O)CCc1c(C)nc2ccc(C)cc2c1Cl do in these assays?
ERK EGF block: inactive

What do the screens show for `O=C(c1ccccc1)N(C1=NCCCCS1)c1ccccc1`?
ERK EGF block: inactive

What do the screens show for `Cc1cccc2nc(CSc3nc4ccc([N+](=O)[O-])cc4[nH]3)cn12`?
ERK EGF block: inactive

Results for O=c1[nH]c(S)c(/C=C2\C=Nc3ccccc32)s1 ?
ERK EGF block: inactive

How did O=C(NNC(=O)c1cccc(-n2cnnn2)c1)c1ccccc1 do in these assays?
ERK EGF block: inactive

Results for CC(C)c1ccc(/C=C/C(=O)Nc2ccc(CN3CCOCC3)cc2)cc1 ?
ERK EGF block: 35.5µM

How did Oc1ccc2ccccc2c1N=Nc1ccccc1F do in these assays?
ERK EGF block: 14.1µM

How did CCc1nnc(NC(=O)c2ccc(-c3ccccc3F)o2)s1 do in these assays?
ERK EGF block: inactive

What do the screens show for `O=C1C(Nc2ccc(O)cc2)=C/C(=N/S(=O)(=O)c2cccs2)c2ccccc21`?
ERK EGF block: 17.8µM

What do the screens show for `COc1cccc(/C=C2\SC(=O)N(CCC(=O)NNC(=O)c3cccc(Cl)c3)C2=O)c1`?
ERK EGF block: inactive

What do the screens show for `COc1ccc(/C=N\Nc2ccccc2[N+](=O)[O-])c(C(=O)O)c1OC`?
ERK EGF block: inactive

How did CCOc1cccc(OCCOCCNC(C)(C)C)c1 do in these assays?
ERK EGF block: inactive

How did COc1ccccc1CNc1ncnc2cc(Cl)ccc12 do in these assays?
ERK EGF block: inactive

What do the screens show for `COc1ccc(Nc2c(-c3ccc(C)cc3)nc3cnccn23)cc1`?
ERK EGF block: inactive

What do the screens show for `COc1ccc(OC)c(NC(=S)NCC(c2cccnc2)N2CCOCC2)c1` (stereo not given)?
ERK EGF block: inactive

How did CS/C(=N\S(=O)(=O)c1cccs1)Nc1ccc(F)cc1 do in these assays?
ERK EGF block: inactive

What do the screens show for `O=C(NCCNc1ccc([N+](=O)[O-])cc1C(F)(F)F)c1ccc(F)cc1`?
ERK EGF block: inactive

Results for COc1cccc(N2CCN(c3ncnc4c3[nH]c3ccccc34)CC2C)c1 (stereo not given) ?
ERK EGF block: 14µM

How did NC(=O)c1ccc(N=Nc2c(-c3ccccc3)[nH]n(-c3ccccc3)c2=O)cc1 do in these assays?
ERK EGF block: inactive

What do the screens show for `COc1ccccc1-c1cc(=O)c2cccc(OC)c2o1`?
ERK EGF block: inactive

How did CCc1ccc2c(c1)cc(CN(Cc1ccco1)C(C)=O)c1nnnn12 do in these assays?
ERK EGF block: inactive

How did Oc1c(N=NC(=S)Nc2ccccc2F)c2ccccc2n1Cc1ccccc1Cl do in these assays?
ERK EGF block: 14µM

Results for COc1cccc(-c2cc(=O)c3ccccc3o2)c1N ?
ERK EGF block: 5µM!

How did Cn1c(N=Nc2ccc(N3CCOCC3)cc2)[n+](C)c2ccccc21 do in these assays?
ERK EGF block: 16µM

How did CCCCCCOc1ccc(OC(=O)c2ccncc2)cc1 do in these assays?
ERK EGF block: inactive

What do the screens show for `CC(C)[C@H](NS(=O)(=O)c1cccc(Cl)c1)C(=O)OCC(=O)N1CCN(c2ccccc2)CC1`?
ERK EGF block: inactive

What do the screens show for `Cc1cnc(CN2CCc3c([nH]c4ccccc34)C2CC(C)C)[nH]1` (stereo not given)?
ERK EGF block: inactive

How did Cc1c(C#N)c(NC(=O)C(C)C)n(Cc2ccccc2)c1C do in these assays?
ERK EGF block: inactive

Results for O=C1c2cccc3cccc(c23)N1Cc1ccc(F)cc1 ?
ERK EGF block: inactive

Results for COc1ccccc1/C=N\Nc1ccccc1[N+](=O)[O-] ?
ERK EGF block: 10µM

Results for CC(C)C(=O)NC(=S)Nc1ccc(CN2CCOCC2)cc1 ?
ERK EGF block: inactive

How did COc1ccc2c(=O)cc(-c3ccc(O)cc3)oc2c1 do in these assays?
ERK EGF block: inactive

What do the screens show for `COc1ccc(Nc2c(-c3ccc(OC)cc3)nc3cnccn23)cc1`?
ERK EGF block: inactive

Results for CCOc1ccc(N(CC(=O)N/N=C/c2cc(Br)c(C)o2)S(C)(=O)=O)cc1 ?
ERK EGF block: inactive

Results for O=C(NCc1cccs1)C(=O)NCC(c1ccco1)N1CCN(c2ccc(F)cc2)CC1 (stereo not given) ?
ERK EGF block: inactive

What do the screens show for `Cc1cc(C(=O)N/N=C/c2c(C)[nH]c3ccccc23)n[nH]1`?
ERK EGF block: inactive

What do the screens show for `COc1cc(OC)cc(C(=O)N[C@H](C(=O)OCC(N)=O)C(C)C)c1`?
ERK EGF block: inactive

Results for COc1ccc(-c2nn(-c3ccccc3)cc2/C=N/Nc2ccc3ccccc3n2)cc1OC ?
ERK EGF block: inactive

What do the screens show for `O=C(CN1C(=O)C2CC=CCC2C1=O)NC1CCCCC1` (stereo not given)?
ERK EGF block: inactive

What do the screens show for `c1ccc(-c2csc3ncnc(NCCCN4CCOCC4)c23)cc1`?
ERK EGF block: inactive

Results for C=C1C(=O)C=C2CN(C(=O)c3ccccc3)[C@@](Cc3ccc(F)cc3)(C(=O)OC)[C@@H]12 ?
ERK EGF block: 22.4µM

Results for c1ccc(-c2csc3ncnc(NCC4COc5ccccc5O4)c23)cc1 (stereo not given) ?
ERK EGF block: 14µM

Results for Cn1c(O)c(C=Nc2ccc(N3CCOCC3)cc2)c(=O)n(C)c1=S ?
ERK EGF block: inactive

What do the screens show for `CN(C)c1cccc2c1c(NC(=O)Nc1ccc(F)cc1F)nn2C`?
ERK EGF block: inactive

How did CCOC(=O)C(NC(C)=O)C(=O)Nc1ccc(C(C)C)cc1 (stereo not given) do in these assays?
ERK EGF block: inactive

Results for O=C(COc1ccc(Br)cc1Br)NC(=S)Nc1cccc(CO)c1 ?
ERK EGF block: inactive

What do the screens show for `COCCCNCCCOc1ccc(C)cc1Br`?
ERK EGF block: inactive

How did Cc1cccc(NC2=C/C(=N/S(=O)(=O)c3cccs3)c3ccccc3C2=O)c1 do in these assays?
ERK EGF block: inactive

What do the screens show for `Cc1cc(C(C)(C)C)ccc1OCCCCN1CCCC1`?
ERK EGF block: inactive

How did Cc1ccc(SCC(=O)Nc2ccc(C(=O)Nc3ccc(O)cc3)cc2)cc1 do in these assays?
ERK EGF block: inactive

Results for O=c1cc(-c2ccccc2F)oc2ccccc12 ?
ERK EGF block: inactive

Results for Cc1[nH]n(-c2ccccc2)c(=O)c1N=Nc1ccccc1C(=O)N1CCOCC1 ?
ERK EGF block: inactive

Bioassay records (PubChem)
